Screen size: about 360,000 compounds; about 7,500 (2.1%) were called active. Where a call stands in place of a potency, no number is given. Another 20% or so got no clear call; they are omitted. The sample holds actives, similar compounds and a random draw of the others, so the mix is not that of the screen. Calls follow the shape of the dose curve; as a rule, active = well fitted inhibition curve with a large enough effect; inconclusive = small, poorly fitted or top-dose-only effect, or effect the other way; inactive = flat fitted curve, though single readings scatter.
Potency is read from the fitted curve at half-maximal effect.

The experiment is described as follows: Nrf2 qHTS screen for inhibitors. Also: nearly all actives have a fitted effect of over 60% in size. The conditions noted are these: A549 ARE-Fluc reporter, luciferase luminescence, 18-24 h; series mostly up to 46 µM. Summed up: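 In this cell-based qHTS, ARE-driven firefly luciferase in A549 cells reports Nrf2 activity; the luminescent signal after BugLite lysis is the measured value, with a prior CellTiter-Fluor read for cell health.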
(In qHTS, concentration-response curves come from the screen itself.)
For `CN(Cc1cncn1C)c1ncnc2ccc(-c3ccc4c(c3)OCO4)cc12`, the Potency entry is “inactive”.

Take `CCN(C(=O)c1sc2cc(OC)ccc2c1Cl)c1ccccc1`: the Potency entry was “inactive”.

`CCc1ccc(-n2c(SCc3cc(=O)n4cc(Br)ccc4n3)nc3[nH]ncc3c2=O)cc1`: the Potency is 16.4 µM (active).

With `O=C(NCc1nnc(C(=O)Nc2ccc(C(F)(F)F)cc2Cl)o1)c1ccccc1`, the Potency entry is “inactive”.

Regarding `Cc1ccc(Nc2nc(CSc3nnc(-c4ccncc4)n3-c3ccccc3C)cs2)cc1`, the Potency was 9.2 µM (active).

With `CCCn1c(=N)n(CC(O)COc2ccccc2OC)c2ccccc21` (configuration not stated), the Potency entry is “inactive”.

Regarding `O=C1Nc2ccc(Br)cc2/C1=N/N=C/C1=C(N2CCOCC2)C(=C\c2ccccc2)/CC1`, the Potency was 20.6 µM (active).

As to `CCc1nnc(NC(=O)C2CCCN2S(=O)(=O)c2ccccc2)s1` (configuration not stated), the Potency result was “inactive”.

Take `CCOC(=O)c1c(C)[nH]c(C)c1S(=O)(=O)N1CCC(C(=O)Nc2ccc(C)c(Cl)c2)CC1`: the Potency result is “inactive”.

As to `C=CCC1(CC=C)CCCN1C(=O)c1cc(COc2ccc(-n3cncn3)cc2)on1`, the Potency is 8.2 µM (active).

With `CCOc1ccc(S(=O)(=O)c2cn(Cc3ccccc3)c3ccc(OCC)cc3c2=O)cc1`, the Potency entry was “inactive”.

As for `CCSc1nnc(NC(=O)c2cc(=O)c3cc(C)c(C)cc3o2)s1`, the Potency entry is “inactive”.

Consider `COc1ccc(-c2cn3nc(N4CCC(C(=O)Nc5cccc(C)c5C)CC4)sc3n2)cc1`, for which the Potency entry is “inactive”.

Consider `Oc1ccc(-n2nnnc2SCc2c(F)cccc2Cl)cc1`, for which the Potency entry is “inactive”.

Consider `N#CCc1c[nH]c2ccc([N+](=O)[O-])cc12`, for which the Potency result is “inactive”.

As to `COc1ccc2c(C)c(CCC(=O)NCc3ccc(OC)c(OC)c3)c(=O)oc2c1`, the Potency entry was “inactive”.

Turning to `CC(=O)c1c(C)[nH]c(C(=O)COC(=O)c2cccs2)c1C`, the Potency entry is “inactive”.

Regarding `O=C(Nc1nnc(SCc2ccc(Cl)cc2Cl)s1)C1COc2ccccc2O1` (configuration not stated), the Potency entry is “inactive”.

In the case of `CCC(=O)OCCNc1nc(-c2ccccc2)nc2ccccc12`, the Potency result is “inactive”.

In the case of `Cc1ccc(C)c(Cn2c(C(=O)O)c(CNCc3cccs3)c3ccccc32)c1`, the Potency entry was “inactive”.

Regarding `CCC1CCCCN1C(=S)NC(=O)c1ccco1` (configuration not stated), the Potency entry is “inactive”.

Consider `COc1ccccc1C(=O)Nc1ccccc1C(=O)Nc1ccccc1`, for which the Potency result was “inactive”.

`CN(C)c1nc(N)nc(Cn2nnc(-c3ccc(C(F)(F)F)cc3)n2)n1`: the Potency entry was “inactive”.

As for `C[n+]1ccc(/C=C/c2c[nH]c3ccccc23)cc1`, the Potency is 0.82 µM (active).

With `COc1cc(C(=O)OCC(=O)NC23CC4CC(CC(C4)C2)C3)cc(OC)c1OC`, the Potency result was “inactive”.

`Cc1ccc(CN(C(=O)COc2ccc(Cl)cc2C)C2CCS(=O)(=O)C2)o1` (configuration not stated): the Potency result is “inactive”.

Take `O=S(=O)(c1cccc(C(F)(F)F)c1)N1CCN(c2nc(-c3cccs3)nc3ccccc23)CC1`: the Potency result was “inactive”.

On to `COc1ccc(NC(=O)CCN2CCN(CCO)CC2)cc1`, for which the Potency entry was “inactive”.

`O=C(CN1C(=O)c2ccccc2S1(=O)=O)NC1CCCCC1`: the Potency result was “inactive”.

Take `CC1CC(C)CN(S(=O)(=O)c2ccc(C(=O)NN3CCOCC3)cc2)C1` (configuration not stated): the Potency entry is “inactive”.

Turning to `Cc1c(NC(=O)Cc2ccccc2)cccc1-c1nc2cccnc2s1`, the Potency entry was “inactive”.

For the compound `CCN1CCC(N(Cc2ccc(F)cc2)C(=O)Nc2cc(C)ccc2C)CC1`, the Potency entry was “inactive”.

`Cc1cccc(N2CCN(C(=O)CCS(=O)(=O)c3ccc4c(c3)NC(=O)C(C)S4)CC2)c1C` (configuration not stated): the Potency is 2.59 µM (active).

Consider `Cc1nn(Cc2ccc(F)cc2)c(C)c1NC(=O)c1cccnc1Cl`, for which the Potency result was “inactive”.

For the compound `CSC(=S)N/N=C/c1c[nH]c2ccccc12`, the Potency entry was “inactive”.

With `Cc1cc2c(cc1C)C(c1cccc(OC(C)C)c1)CC(=O)N2` (configuration not stated), the Potency was 16.4 µM (active).

For `COc1ccc(-c2nc3ccccc3s2)cc1NC(=O)COc1ccccc1C`, the Potency result was “inactive”.

For the compound `CCn1ccnc1CN(C)C(=O)c1cc(COc2ccc(-n3cncn3)cc2)on1`, the Potency entry is “inactive”.

As to `COc1cc(C(=O)N(C)Cc2cccc(OC)c2OC)ccc1OCC(=O)Nc1cccc(C(F)(F)F)c1`, the Potency is 25.9 µM (active).

For `O=C(Nc1ccc(S(=O)(=O)Nc2nccs2)cc1)c1cccc(S(=O)(=O)N2CCOCC2)c1`, the Potency result was “inactive”.

With `COc1ccc(NS(=O)(=O)c2ccc(O)c(C(=O)OCC(=O)NC3CCCCC3)c2)cc1`, the Potency entry was “inactive”.

In the case of `COc1cccc2c1cc1c(=O)n(CC(=O)N3CCN(c4ccccc4)CC3)nc(C)n12`, the Potency entry was “inactive”.

Regarding `O=C(Nc1ccc(F)cc1)c1ccc(S(=O)(=O)NCc2cccnc2)cc1`, the Potency was 18.4 µM (active).

`CC(=O)c1cccc(OCc2cc(C(=O)NC(C)Cc3cccnc3)no2)c1` (configuration not stated): the Potency result was “inactive”.

Consider `COc1ccccc1CNC(=O)CCn1c(=O)sc2ccccc21`, for which the Potency result is “inactive”.

`O=C(Nc1nc2c(F)cc(F)cc2s1)C1COc2ccccc2O1` (configuration not stated): the Potency result is “inactive”.

Turning to `CN1CCC(N(C)C(=O)c2ccc(Cl)c(S(=O)(=O)Nc3ccc(Cl)cc3)c2)CC1`, the Potency result is “inactive”.

With `O=C(NC(c1ccco1)c1cc(Cl)c2cccnc2c1O)c1ccccc1` (configuration not stated), the Potency result is “inactive”.

Regarding `Oc1c(CN2CCCC2)cc(COCc2ccccc2)c2cccnc12`, the Potency is 16.4 µM (active).

Consider `CCCCn1c(SCC(=O)N2CCC(C(=O)OCC)CC2)nc2cc(S(N)(=O)=O)ccc21`, for which the Potency entry was “inactive”.

Turning to `Cc1cccc(N2CCN(C3=C(c4ccccc4)C(=O)c4ccccc43)CC2)c1C`, the Potency entry was “inactive”.

As for `COc1ccc(NC(=O)CN(C)CC(=O)Nc2cccc(C(F)(F)F)c2)cc1`, the Potency result is “inactive”.

As for `COc1ccccc1-c1sc2ccccc2c1-c1ccc(Br)nc1`, the Potency result is “inactive”.

Take `CCOc1ccc(NC(=S)N2CCC(NC(=O)c3ccccc3)CC2)cc1`: the Potency result was “inactive”.

Turning to `CCc1nn(CCCN2CCN(c3cccc(Cl)c3)CC2)c(=O)n1CCOc1ccccc1`, the Potency is 16.4 µM (active).

With `Cc1c(C(=O)N2CCCC2)oc2c1-c1nn(CC(=O)NCc3ccc(OC(C)C)cc3)cc1CC2`, the Potency is 20.6 µM (active).

With `Cc1cccc(NC(=O)CN(c2ccc(C(C)C)cc2)S(=O)(=O)c2c(C)nn(C)c2C)c1C`, the Potency entry was “inactive”.

For the compound `CC1CCN(C(=O)c2ccc3c(c2)NC(=O)CN3)CC1`, the Potency result is “inactive”.

For `Cn1nc(-c2ccccc2)c(CO)c1Sc1ccccc1`, the Potency is 25.9 µM (active).

In the case of `COc1ccc(C)cc1S(=O)(=O)N1CCN(S(=O)(=O)c2cc(C(=O)O)ccc2C)CC1`, the Potency result is “inactive”.

In the case of `COc1ccc2cc(CNc3ccc(OC)c(OC)c3)c(=O)n(CC(=O)Nc3ccccc3F)c2c1`, the Potency result was “inactive”.

Regarding `CCN(CC)S(=O)(=O)c1cc(C(=O)Nc2cc(S(=O)(=O)N3CCOCC3)ccc2N2CCCC2)ccc1F`, the Potency result is “inactive”.

`CCn1c2ccccc2c2cc(NC(=O)COC(=O)c3cc(S(=O)(=O)N4CCCCC4)ccc3Cl)ccc21`: the Potency entry was “inactive”.

As for `CC1CCCN(C(=O)CN2C(=O)c3ccccc3S2(=O)=O)C1` (configuration not stated), the Potency result is “inactive”.

Take `O=C(NCC1CCCCC1)c1cc(S(=O)(=O)N2CCCCC2)ccc1N1CCOCC1`: the Potency result was “inactive”.

For `CCN1/C(=C/c2ccc3ccc(C)cc3[n+]2CC)Sc2ccccc21`, the Potency is 13 µM (active).

Turning to `CCC(C)N1C(=O)S/C(=C/c2ccc(Sc3nc4ccccc4[nH]3)o2)C1=O` (configuration not stated), the Potency is 0.731 µM (active).

Take `C[C@H](O)[C@@H]1C(=O)N2CCc3ccc(N4CCOCC4)cc3[C@@H]2C[C@@H]1N(C)C(=O)C(C)(C)C`: the Potency result was “inactive”.

As to `CN(C)c1nc(N)nc(CSc2ccccn2)n1`, the Potency entry was “inactive”.

Regarding `O=C(Nc1ccc(NC(=O)c2ccc3c(c2)OCO3)cc1)c1cccc(Cl)c1`, the Potency result was “inactive”.

Consider `COc1cccc(CNC(=O)c2n[nH]c3ccccc23)c1`, for which the Potency entry is “inactive”.

As for `CNC(=O)c1ccsc1NC(=O)c1ccc(S(=O)(=O)N2CCc3ccccc32)cc1`, the Potency is 16.4 µM (active).

On to `COc1ccc(CNC(=O)C(NS(=O)(=O)c2cccc3nsnc23)C(C)C)cc1` (configuration not stated), for which the Potency entry was “inactive”.

On to `COC(=O)Cn1cc(C(=O)c2cccs2)c2ccccc21`, for which the Potency result is “inactive”.

Consider `CCc1ccc(NC(=O)CCCc2nnc3n(CCCOC)c(=O)c4sccc4n23)cc1`, for which the Potency entry was “inactive”.

For `Cc1ccccc1NC(=O)c1ccccc1NS(=O)(=O)c1cccc2cccnc12`, the Potency entry is “inactive”.

Consider `CC(Nc1ccc([N+](=O)[O-])cc1[N+](=O)[O-])c1ccccc1` (configuration not stated), for which the Potency entry is “inactive”.

`CCN(CC)CCNC(=O)Cn1ncc2c3ccccc3n(Cc3ccccc3C)c2c1=O`: the Potency result was “inactive”.

On to `O=C(NCC1(N2CCCCC2)CCCCC1)c1cccc(S(=O)(=O)Nc2ccccc2Cl)c1`, for which the Potency result is “inactive”.

In the case of `Cc1ccc(NC(=O)CN(C)C(=O)c2cccc(S(=O)(=O)N3CCCC3)c2)cc1`, the Potency result was “inactive”.

Take `COc1ccc(-n2c(C)cc(C(=O)CSc3nnc(-c4cccs4)o3)c2C)cc1`: the Potency was 18.4 µM (active).

On to `CCCCN1CC(COc2ccccc2)Oc2cccc(F)c2S1(=O)=O` (configuration not stated), for which the Potency entry is “inactive”.

In the case of `O=C(CNS(=O)(=O)c1ccccc1)N1CCN(C(=O)c2ccco2)CC1`, the Potency entry was “inactive”.

As for `Cc1ccccc1-c1ccc(Nc2ccc(C(=O)N3CCOCC3)cc2)nn1`, the Potency result was “inactive”.

On to `Cc1ccc(S(=O)(=O)N2CCN(C(=O)COC(=O)/C=C/c3cccc(Cl)c3)CC2)c(C)c1`, for which the Potency result was “inactive”.

For the compound `Cc1ccc(-n2c(SCC(=O)N3c4ccccc4Sc4ccccc43)nnc2-c2ccncc2)cc1`, the Potency result is “inactive”.

Turning to `O=C(c1ccccc1F)N1CCC(c2nc3c(nnn3Cc3cccc(F)c3)c(=O)[nH]2)CC1`, the Potency entry is “inactive”.

`C=CC[n+]1c(-c2ccc(C)cc2)csc1NNC(=O)Nc1ccccc1`: the Potency was 18.4 µM (active).

In the case of `COc1cccc(-c2ccc(SCC(=O)N3CCN(c4ccccc4)CC3)nn2)c1`, the Potency was 20.6 µM (active).

`CC(C)n1cnc2c(NCc3ccccc3)cc(OCC3CCN(C)CC3)cc21`: the Potency entry is “inactive”.

With `COc1ccc(CCNC(=O)CSc2nnc3ccc(-c4ccncc4)nn23)cc1`, the Potency result was “inactive”.

Regarding `COc1ccccc1OCCNc1cc(N2CCOCC2)ccc1[N+](=O)[O-]`, the Potency result is “inactive”.

On to `COc1cc(OC)cc(-c2c(C#Cc3ccsc3)c3cc(-c4ccc(OC)cc4F)ccc3n2C)c1`, for which the Potency entry was “inactive”.

As to `COC(=O)[C@@]1(C)[C@H]2C(=O)N(Cc3ccccc3)C(=O)[C@H]2[C@H]2CN=C(SCC3CC3)N21`, the Potency result is “inactive”.

On to `CCOC(=O)c1ccccc1C(=O)N1CCOCCOCCOCC1`, for which the Potency entry is “inactive”.

On to `O=C(NNC(=O)c1ccc(-c2ccccc2)cc1)Nc1ccccc1`, for which the Potency entry was “inactive”.

On to `CSCc1nnc(NC(=O)c2ccc(S(=O)(=O)N3CCCCC3C)cc2)o1` (configuration not stated), for which the Potency was 20.6 µM (active).

For the origin of these results see PubChem BioAssay AID504444 (National Center for Advancing Translational Sciences (NCATS), 2011).
